This is an account of results in ChEMBL document CHEMBL4513216, “Probing the Open Global Health Chemical Diversity Library for Multistage-Active Starting Points for Next-Generation Antimalarials” (ACS Infect Dis, 2020).

Out of some 69,000 compounds screened, about 8,600 (12%) showed an effect of 50% or more. Only a selection was taken, and strong results are over-represented in it overall.

The test system of this experiment is Plasmodium berghei. Description: Screen against P. berghei liver stage (PbLuc), transformed with Luciferase, at 10uM. The experiment is classed as functional, HepG2. Conditions: tested at 10 uM.
Regarding `CC(=O)N1CC2(CCCN(Cc3ccc(Cl)cc3)C2)Cc2ccccc21` (stereo unspecified), the INHIBITION stood at 49.1%. For the molecule `COCCN(C)Cc1ccc(OC)c(OC(F)F)c1`, the INHIBITION amounted to 26.8%. With `COCCC1(C(=O)O)CCCN(C(=O)c2cc(C)oc2C)C1` (stereo unspecified) the figure was 69.9%; with `Cc1cccc(C(=O)N2CCCN(Cc3cnn(C)c3)CC2)n1`, 31.8%; with `O=C(NCc1cccs1)[C@@H]1CC[C@@H]2[C@@H](CCN2C2CCOCC2)O1`, 27.6%.

Regarding `COc1ccccc1CC(=O)NC1CCCc2cn[nH]c21` (stereo unspecified), the INHIBITION is reported as 8.31%.

Consider `Cc1ccc(-c2nc(C(=O)NCC3CCOC3)cs2)cc1` (stereo unspecified), for which the INHIBITION is 41.5%. As for `Cc1cccc(CN2CCC3(CCCN(Cc4cnn(C)c4)C3)C2=O)n1` (stereo unspecified), the figure is 0.618%; as for `O=C(COc1ccc2c(c1)CCC2)NCc1ccco1`, 33.2%; as for `CCSc1ccc(C(C)NC(=O)CNS(C)(=O)=O)cc1` (stereo unspecified), 51.7%. With `CCc1nccn1C1CCCN(C(=O)C2=NN(C)C(=O)CC2)C1` (stereo unspecified) the figure was 53%; with `CCCC(C)Sc1nnnn1C1CCOCC1` (stereo unspecified), 15%; with `CCc1c(C(=O)O)nnn1-c1cc(C)ccc1C`, -7.83%. Regarding `c1cnnc(N2CCCC2CNc2ncnc3sccc23)c1` (stereo unspecified), the INHIBITION is given as -19.6%. With `CCc1ncc2c(n1)CN(c1nnc(C)c(C)c1C#N)CC2`, the INHIBITION stood at -28.7%. As for `CCn1cncc1-c1nc2c([nH]1)CC(C)(C)CNC2=O`, the figure is -23.2%; as for `Cc1sc2ncnc(N3CCC(N(C)Cc4cnn(C)c4)CC3)c2c1C`, 61.2%.

For `N#CCCn1cnc2c(Br)cccc2c1=O`, the INHIBITION is listed as 33.6%.

Take `CC(=O)N1CCC(NC(=O)CN2CCCc3c(F)ccc(C)c32)CC1`: the INHIBITION is 9.16%. As for `COc1ccc(C(=O)N2CCCC(CNS(C)(=O)=O)C2)cc1F` (stereo unspecified), the figure is 11.6%; as for `Cc1ccc(CN2CCO[C@H]3[C@@H](OCc4cccnc4)CC[C@@H]32)o1`, 15.6%; as for `CCn1ncc(-c2cc(C(F)F)n3nc(CCC(=O)O)nc3n2)c1C`, 20.4%. With `COCCNC(=O)[C@@H]1CN(Cc2sccc2C)C[C@H]2OCC[C@H]21` the figure was 16.8%; with `Cc1nc(CN2CCCC(N(C)Cc3nccn3C)C2)no1` (stereo unspecified), 13.3%; with `Cn1cc(C(=O)N[C@@H]2CN(Cc3ccoc3)[C@@H]3CCCO[C@@H]32)cn1`, 35.8%.

In the case of `COCCN1CCN(CCS(C)(=O)=O)CC1C` (stereo unspecified), the INHIBITION is on record as -73.1%.

On to `Cc1cc(OCc2cccc(F)c2)ccc1NC(=O)C(C)NC(N)=O` (stereo unspecified), for which the INHIBITION worked out at 48.3%. As for `CCN(CC)Cc1ccc(C(=O)N2CCCCC2Cn2cccn2)o1` (stereo unspecified), the figure is 19.5%; as for `Cc1ccc(N(CCC#N)C(=O)CN2CCCC2c2ccsc2)cc1` (stereo unspecified), 3.45%. With `COc1ccc(CCNC(=O)NC2CCCC2)cc1OC` the figure was -24.9%. As for `COC1C[C@@H]2CN(C(=O)c3cccc4c3OCCO4)C[C@@H]2C1` (stereo partly specified), the figure is 40.625%. Turning to `Cc1cccc(CN2CCC(c3csc4nccn34)CC2)n1`, the INHIBITION is recorded as 15.55%.

Turning to `Clc1cccc(OCCCN2CCOC(Cn3cncn3)C2)c1` (stereo unspecified), the INHIBITION is listed as 14.1%. With `Cc1occc1C(=O)NCCOc1ccc(C(F)(F)F)cn1`, the INHIBITION turned out to be 27.7%. With `Cc1cc(C2CCC2)nc(NCC(C)(C)N2CCCC2)n1` the figure was 57.2%; with `CC(C)[C@@H]1CN(S(=O)(=O)Cc2ccccc2)C[C@H]1NS(=O)(=O)N(C)C`, 32.7%; with `CCc1nc2c(c(NC3CCC3)n1)CCN(C(=O)CO)CC2`, 53.2%. On to `Cc1nn(C)c(C)c1CC(=O)NCC1(C(N)=O)CCOCC1`, for which the INHIBITION was 47.7%. With `CC(C)CN1CCC2(CCN(Cc3nccs3)CC2)C1=O` the figure was 29%.

On to `COc1ccc(CN2CCCC2)cc1Oc1cccc(C#N)n1`, for which the INHIBITION was 57.5%. With `N#Cc1c(F)cccc1N1CCC(C(=O)Nc2nccs2)CC1` the figure was 17.5%; with `Cc1nn2c(N3CCC(C(N)=O)CC3)cc(-c3ccccc3)nc2c1C`, 61.3%. As for `CC(C)(C)C(=O)N1CCC(c2nc(O)cc(-c3ccncc3)n2)CC1`, the figure is 11.1%; as for `N#Cc1nccnc1N1CCC(C(O)c2cccs2)CC1` (stereo unspecified), 42.4%. With `COc1cccc(C(=O)Nc2ccc(OC3CCN(C)CC3)cc2)c1` the figure was 49.2%; with `CCCOc1ccc2c(c1)OCC(CNC1CCc3ncnn3C1)=C2` (stereo unspecified), 42.1%; with `Cc1ccc(NC(=O)N(C)Cc2cnn(C)c2)c(C)c1`, -29.1%. For the molecule `O=C(Cc1noc2ccccc12)N1CCC(Nc2cccnn2)CC1`, the INHIBITION was 43.3%. As for `CNC(=O)N1CCN(C(=O)N(C)C)CC2(CC(=O)N(C)C2)C1` (stereo unspecified), the figure is 26.3%; as for `CC(C)(C)NC(=O)CCn1ncc2c(Cl)cccc21`, 47.4%.

Consider `CCN(C)C[C@@H]1CN(S(=O)(=O)c2ccc(OC)cc2)C[C@@H]1CO`, for which the INHIBITION was 39.4%.
